{"source": "ChEMBL document CHEMBL3988442", "about": "“University of Dundee, Small-Polar-MMV Screening Library” (2021)", "note": "About 13,000 (27%) of roughly 48,000 compounds showed an effect of 50% or more. The list shows a part of the results."}
{"system": "Wolbachia pipientis", "assay": "Anti-Wolbachia Cell-Based Screen", "type": "functional", "parameters": "scale not given: in the data most compounds retested in dose-response had high values", "settings": "5 µM", "units": {"Percent Effect": "%"}}
{"smiles": "CN(C)CCN1C[C@@H]2CN(S(=O)(=O)c3cccs3)C[C@@H]2C1=O.O=C(O)C(F)(F)F", "Percent Effect": -17.1}
{"smiles": "Cc1ncccc1NC(=O)[C@@H]1CC[C@@H]2[C@@H](CCN2Cc2cnn(C)c2)O1.O=C(O)C(F)(F)F.O=C(O)C(F)(F)F.O=C(O)C(F)(F)F", "Percent Effect": -6.669}
{"smiles": "Cc1nn(C)c2nc(N(CCN(C)C)C3CCCC3)sc12", "Percent Effect": -1.05}
{"smiles": "Cn1c(CO)cnc1SC(C(N)=O)c1ccccc1", "note": "(stereo unspecified)", "Percent Effect": -6.292}
{"smiles": "Cn1cc(NC(=O)c2cccc(C(F)(F)F)c2)c(=O)n(C)c1=O", "Percent Effect": -3.646}
{"smiles": "COCCC1CN(c2nc(-c3ccccc3)nc3c2CCNC3)CCO1", "note": "(stereo unspecified)", "Percent Effect": -17.27}
{"smiles": "Cc1nc(NCc2ccc(F)cc2)cc(C2CCCN2)n1.Cl", "note": "(stereo unspecified)", "Percent Effect": 123.2}
{"smiles": "O=C(NCCNc1cc(N2CCCC2)cnn1)Nc1ccccc1F", "Percent Effect": 106.6}
{"smiles": "COc1c(Cl)cc(C(=O)NCc2n[nH]c(C)n2)cc1Cl", "Percent Effect": 1.914}
{"smiles": "CCOC(=O)C1(CCOC)CCN(Cc2nccn2CC)CC1", "Percent Effect": -7.374}
{"smiles": "CCN(C(=O)CCn1cccn1)C1CC1", "Percent Effect": 0.4672}
{"smiles": "O=C(c1ccncc1Cl)N1CCN(Cc2ccco2)C(CCO)C1", "note": "(stereo unspecified)", "Percent Effect": -0.1352}
{"smiles": "CCCN1CCc2[nH]cnc2C12CCN(C(=O)Cn1ccnc1C)CC2", "Percent Effect": -4.185}
{"smiles": "COCC(C)NC(=O)CCSc1ccc(F)cc1", "note": "(stereo unspecified)", "Percent Effect": 4.419}
{"smiles": "CN(C1CCCCC1)S(=O)(=O)NC1CCN(c2ncccn2)CC1", "Percent Effect": -8.607}
{"smiles": "O=C(Cc1cn2ccccc2n1)N1CCCC(n2ccnc2)C1", "note": "(stereo unspecified)", "Percent Effect": 115.6}
{"smiles": "CC(=O)N1CCCC1c1cncc(Oc2ccc(F)cc2)n1", "note": "(stereo unspecified)", "Percent Effect": 97.95}
{"smiles": "CCN(C)S(=O)(=O)N(CC)Cc1ccc2c(c1)OCO2", "Percent Effect": 0.6799}
{"smiles": "COCc1ccccc1CNC(=O)CN1CCC2(CCOC2)C1", "note": "(stereo unspecified)", "Percent Effect": -0.6554}
{"smiles": "CC(C)N1CC(C(=O)NCc2ccc(S(=O)(=O)N(C)C)cc2)CC1=O", "note": "(stereo unspecified)", "Percent Effect": 136.1}
{"smiles": "c1cc(C2CN(C3CCCCC3)C2)n[nH]1", "Percent Effect": 79.34}
{"smiles": "Cc1ccc2c(c1)OC(C)CN2C(=O)Cc1ccc(C)nc1", "note": "(stereo unspecified)", "Percent Effect": -1.859}
{"smiles": "CNC(=O)CCOC(=O)c1cccc(-n2cccn2)c1", "Percent Effect": -2.822}
{"smiles": "O=C(COCC1CC1)Nc1ccn(Cc2cccc3cccnc23)n1", "Percent Effect": -5.086}
{"smiles": "CC(C)CC(=O)NS(=O)(=O)c1ccc(C#N)cc1C(F)(F)F", "Percent Effect": 112.6}
{"smiles": "CCOC1CCN(C(=O)c2ccc(-n3ncc(C#N)c3N)cc2)CC1", "Percent Effect": -10.17}
{"smiles": "CC(O)CN1CCC(CNCc2cccc(OC(C)C)c2)CC1", "note": "(stereo unspecified)", "Percent Effect": -7.306}
{"smiles": "Cc1oncc1C(=O)N1CCC2(CCN(Cc3cccnc3)C2=O)C1.O=C(O)C(F)(F)F", "note": "(stereo unspecified)", "Percent Effect": 107.4}
{"smiles": "c1ccc(-c2nnc(CN3CCCC3Cn3cncn3)o2)cc1", "note": "(stereo unspecified)", "Percent Effect": 126.9}
{"smiles": "CCCc1cc(C(=O)N(C)Cc2cccc3cnccc23)n(C)n1", "Percent Effect": -5.635}
{"smiles": "COCCC(=O)N1CCC2(CCCN(Cc3cc(OC)ccc3F)C2)C1", "note": "(stereo unspecified)", "Percent Effect": -0.03102}
{"smiles": "NC(=O)CN1CCCC(c2cncc(Nc3ncccn3)n2)C1", "note": "(stereo unspecified)", "Percent Effect": 117.4}
{"smiles": "O=C(O)c1ccnc(-c2ccnc(COc3ccc(Cl)cc3)n2)c1", "Percent Effect": -21.17}
{"smiles": "CCc1noc(C(C)N2CCOCC2)n1", "note": "(stereo unspecified)", "Percent Effect": 1.305}
{"smiles": "Cc1nc(CC(C)C)cc(C(=O)N2C[C@@H](N(C)C)[C@H](C(C)C)C2)n1", "Percent Effect": -16.81}
{"smiles": "Cn1ccnc1C(=O)N[C@@H]1CN(Cc2ccoc2)[C@@H]2CCCO[C@@H]21.O=C(O)C(F)(F)F", "Percent Effect": 105.8}
